Compound activity: PubChem BioAssay, National Center for Advancing Translational Sciences (NCATS)
Pf growth 48h = inhibits P. falciparum growth in the first generation, 48 h; P. falciparum luciferase growth in erythrocytes, 48 h; Potency, µM (titrated, usually from 28.7 µM), inactives show at the top dose activity change, negative = inhibition, actives largely listed as inhibitors; actives 5.9% (n = 310,000); AID 504832; further: potency means the concentration at half of the fitted maximal effect; on the % scale 0 is the no-effect control and ±100 the full control effect
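Luciferase-expressing P. falciparum in infected erythrocytes (2% hematocrit, 0.1% parasitemia final) in RPMI 1640/0.5% Albumax were exposed to compound for 48 hours at 37 C, 5% CO2; growth read as luminescence.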
Pf growth 96h = P. falciparum growth inhibition at 96 hour, primary screen for plastid delayed-death inhibitors. Potency, µM (series often up to 28.7 µM), for inactives: at the highest dose activity change, negative = inhibition, most hits filed as inhibitors. P. falciparum luciferase reporter growth, 96 h. actives 6.9% (n = 320,000); further: potency means the concentration at half of the fitted maximal effect; on the % scale 0 is the no-effect control and ±100 the full control effect
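Two-generation exposure (96 h) targets delayed-death phenotype. Reporter parasites carrying integrated firefly luciferase, in red cells at 2% hematocrit and 0.05% parasitemia final, kept at 37 C, 5% CO2; luminescence loss indicates inhibition.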
CHX counter-1 = affects cycloheximide protein synthesis inhibition readout, counter-screen; max response, %; AID 2314; actives 12% (n = 300,000); cell reporter, cycloheximide protein synthesis inhibition counterscreen; in the data active means max response mostly above about 13%, no sharp cut-off; inactive means mostly below about 14%; further: read at 38.3 µM for the half of the compounds with a filed dose; 0% is about no effect
HCMV inh = human cytomegalovirus inhibition. HFF cells, HCMV-luciferase reporter, 72 h; hits give low values. activity change, negative = inhibition, % at 57.5 µM. actives 4.5% (n = 410,000). AID 1259415; in the data active means activity change below about -60%; inconclusive means no clear call, values can overlap the other calls; inactive means above about -39%; further: on the % scale 0 is the no-effect control and ±100 the full control effect
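Inhibition of viral replication was scored as loss of reporter luminescence in HFFs infected with HCMV-luciferase (MOI 1 PFU/cell) for 72 h; compounds tested at 2 doses, normalized to buffer and Salinomycin controls.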
Shiga toxin inh = Shiga toxin inhibition. Vero cells, Shiga toxin protein synthesis inhibition reporter. inhibition, % at 38.7 µM. actives 9.2% (n = 290,000). AID 2315; in the data active means inhibition mostly above about 28%, no sharp cut-off; inactive means mostly below about 43%; further: 0% is about no effect
CHX counter-2 = affects protein synthesis reporter in cycloheximide counter-screen | shares compounds with Shiga toxin inh | Cycloheximide counterscreen, protein synthesis reporter, Shiga toxin assay | Potency, µM (highest dose often 38.3 µM), without a hit: at the top dose activity (activation), most hits filed as activators | actives 3% (n = 510); calls by dose curve; further: potency means the concentration at half of the fitted maximal effect; 0% is about no effect
* marks the source's active call; other numbers are inactive results; ? = inconclusive; nt = no result shown. Sampled rows, rich in hits. Any-hit rate of the full collection: about 20%. Unless noted, the call rests on the fitted dose curve; in most records, active means well fitted inhibition curve with a large enough effect; inconclusive means small, poorly fitted or top-dose-only effect, or another doubt; inactive means no such curve, though single readings can be large or run the other way.

SMILES	Pf growth 48h	Pf growth 96h	CHX counter-1	HCMV inh	Shiga toxin inh	CHX counter-2
Cc1cc(=O)oc2c3c(cc(OCC(=O)NCc4ccco4)c12)OC(C)(C)CC3	?	8.28µM*	30.2*	-30.2	33.2*	nt
Cc1nnc(SCC(=O)NCC(=O)Nc2ccc(F)c(F)c2F)n1N	nt	nt	nt	-21.3	nt	nt
O=C1c2ccccc2C(=O)N1c1ccc(-c2nc3ccccc3o2)cc1	36.6%	97.6%	6.9	nt	-17.9	nt
COc1ccccc1C(=O)Nc1nnc(SCC(=O)Nc2ccc3c(c2)oc2ccccc23)s1	57.2%	?	1.8	52.0	45.3*	11.3µM*
Nc1cccc2c1C(=O)N(C(=O)/C=C/c1cccc(F)c1)C2=O	20.1%	25.3%	34.3*	-3.5	140.1*	nt
O=C(N1CCOCC1)N1CCc2ccccc21	64.3%	11.7µM*	-1.6	12.4	-14.6	nt
COc1ccccc1CN(Cc1cccnc1)S(=O)(=O)c1ccc(-n2cnnn2)c(OC)c1	?	8.28µM*	1.5	-25.8	47.4*	-1.8%
COc1ccc(NC(=O)CN(C)S(=O)(=O)c2ccc(Br)s2)cc1OC	5.0%	7.7%	2.5	?	34.5*	1.2%
CNC(=O)C1CCC(Cn2c(=O)c3sccc3n(CC(=O)Nc3ccc(C)c(C)c3)c2=O)CC1 (stereo not drawn)	nt	nt	nt	13.9	nt	nt
CCCn1nnc(NC(=O)COc2ccc(C3CCCCC3)cc2)n1	?	?	-4.0	3.3	75.4*	-0.5%
CC(C)(C)C1CCC(C(=O)OCC(=O)c2ccc[nH]2)CC1 (stereo not drawn)	-6.9%	5.6%	8.3	-20.9	27.0*	0.3%
O=C(N/N=C/c1cn(-c2ccccc2)nc1-c1cccnc1)c1ccc(F)cc1	?	?	6.9	-28.3	6.9	nt
CC1CCN(C(=O)Cn2nnc(-c3ccc([N+](=O)[O-])cc3)n2)CC1	46.7%	14.7µM*	2.8	-33.0	13.9	nt
Cc1cc(C)cc(NC(=O)C(OC(=O)c2ccc([N+](=O)[O-])o2)c2ccccc2)c1 (stereo not drawn)	4.8%	-26.6%	-1.5	60.1	30.1*	0.8%
Cc1ccc(/C=N/n2c(C)nnc2C)s1	0.2%	-14.9%	-2.0	28.0	15.0	nt
CCCCC1(C)Nc2ccccc2-c2nc3ccccc3n21 (stereo not drawn)	2.08µM*	1.31µM*	13.4	89.2	83.7*	22.5µM*
Cc1cccc(C(=O)NC(NCCc2ccccc2)C(Cl)(Cl)Cl)c1 (stereo not drawn)	?	3.7µM*	-5.4	-71.3*	108.6*	0.2%
COC(=O)c1ccc(NS(=O)(=O)c2c(C)[nH]c(C)c2C(=O)N2CCCC2)cc1	11.3%	40.6%	-2.2	-31.8	-7.2	nt
COc1ccc(CN2CCC(CO)(Cc3ccccc3)CC2)cc1Cn1cccn1	-19.5%	-5.1%	6.9	?	15.5	nt
CC(=O)c1ccc(-c2nnc(CCC(=O)N(C)Cc3cccc4cnccc34)o2)s1	?	?	-3.2	?	6.5	nt
CN(C)C(CNC(=O)CCC(=O)c1ccc(Br)cc1)c1ccccc1 (stereo not drawn)	-8.7%	-2.1%	11.2	14.2	38.3*	-1.3%
Cc1ccc([N+](=O)[O-])cc1NC(=O)CSc1nncn1-c1ccccn1	7.5%	107.9%	-3.1	-2.6	98.2*	-1.6%
O=C(COC(=O)C(Cc1ccccc1)NC(=O)c1ccccc1)c1ccccc1 (stereo not drawn)	-2.8%	41.2%	24.0*	-24.2	37.0*	nt
O=C(O)Cc1ccc2oc(-c3ccccn3)nc2c1	-0.8%	23.0%	13.2	57.7	37.9*	?
Cc1ccc(C(=O)O)c(C(=O)Nc2nc(C)cs2)c1	?	?	-2.8	11.7	-7.7	nt
SMILES	Pf growth 48h	Pf growth 96h	CHX counter-1	HCMV inh	Shiga toxin inh	CHX counter-2
COC(=O)C1=C(C)N(Cc2ccc(Cl)cc2)C(=S)NC1c1ccc(OC)cc1 (stereo not drawn)	nt	nt	nt	-11.6	nt	nt
O=C(OCCN1CCCC1=O)c1cc(F)c(F)c(F)c1F	-17.7%	?	-10.4	19.4	-11.1	nt
O=c1c(S(=O)(=O)c2ccc(Cl)cc2)cn(Cc2ccccc2F)c2ccc(F)cc12	?	?	-0.5	1.2	12.4	nt
COc1ccc(C(=O)CSc2nnc(C(CO)NC(=O)c3ccc(OC)cc3)n2C)cc1 (stereo not drawn)	-4.9%	nt	-2.5	-9.6	63.9*	-3.0%
Cc1cc(C)nc(SCC(=O)Nc2cc(C)on2)n1	16.3%	-13.9%	10.2	3.2	119.1*	-0.9%
Cc1ccc(N2C(=O)Nc3ccc(Br)cc3C2(O)C(=O)NCCN(C)C)cc1C (stereo not drawn)	nt	?	-4.2	-9.0	2.3	nt
Cc1cc(C)cc(N2CCn3c2nc2c3c(=O)n(CCc3ccccc3)c(=O)n2C)c1	nt	nt	nt	8.7	nt	nt
Cc1noc(C)c1C(=O)Nc1ccc2c(c1)CCC2	24.4%	14.7µM*	8.3	42.4	73.2*	-2.1%
Cc1ccc(Cl)cc1NC(=O)CC(O)(C(F)(F)F)C(F)(F)F	?	24.3%	2.0	-102.0*	2.0	nt
Cc1cccc(C(=O)Nc2nnc(SCC(=O)NC3CC3)s2)c1	71.7%	?	-3.0	7.8	53.3*	?
O=C(c1ccc(Cl)s1)N1CCN(S(=O)(=O)c2ccc(Cl)cc2)CC1	nt	nt	nt	-11.4	nt	nt
O=C(C[C@@H]1C/C=C\CC[C@@H](Cc2ccc(F)cc2)C(=O)OC[C@@H](Cc2ccccc2)NC1=O)NCCO	nt	nt	nt	3.0	nt	nt
CC(C)n1nnnc1-c1cccc(Cl)c1	5.0%	19.4%	8.6	-11.0	7.7	nt
CN(C)S(=O)(=O)c1ccc(C(=O)OCC(=O)c2ccc3c(c2)NC(=O)CO3)cc1	-0.9%	-2.1%	2.1	-5.0	42.3*	-2.9%
COc1ccccc1CN(C)S(=O)(=O)c1cccs1	9.8%	3.1%	5.6	-3.4	68.6*	3.2%
O=C1CN(C(=O)/C=C/c2ccccc2)CCN1	10.3%	-10.1%	-1.6	-21.0	-4.1	nt
CCOc1ccc(CNC(=O)C2CCN(C(=O)N3CC(CC)Oc4ccc(C)cc43)CC2)cc1OC (stereo not drawn)	nt	nt	nt	-21.7	nt	nt
CCN(CCn1cccn1)Cc1nc(-c2ccccc2)no1	14.1%	?	7.4	27.8	34.5*	3.8%
Nc1ccc(C(=O)NC2CCSc3ccccc32)cc1[N+](=O)[O-] (stereo not drawn)	-14.4%	?	18.2	7.5	28.0*	?
CCN(CC)CCN1C(=O)C(=O)/C(=C(/O)c2ccc(S(=O)(=O)N3CCOCC3)cc2)C1c1ccc(C(C)(C)C)cc1 (stereo not drawn)	-15.1%	12.1%	1.4	nt	10.6	nt
O=C(NCc1ccncc1)c1ccc(Oc2ccccc2)cc1	14.4%	36.3%	17.2	-18.4	15.6	nt
Cc1noc(/C=C/c2ccco2)c1S(=O)(=O)N1CCC(C(=O)N(C)Cc2ccccc2)CC1	1.85µM*	7.9%	12.9	0.0	40.1*	?
CC1CCN(CC(O)COCCOc2ccc(Br)cc2)CC1 (stereo not drawn)	?	?	-4.3	?	-6.8	nt
O=C(NC1CCCCC1)c1cc2c(Cl)nc3ccccc3c2s1	nt	nt	nt	-9.1	nt	nt
O=C(COc1ccccc1)NNC(=O)c1cc2ccccc2oc1=O	-83.6%	47.5%	12.0	?	17.6	nt
Cc1cccc(NC(=S)N(CCN2CCOCC2)Cc2ccccc2F)c1	?	?	15.0	60.8	-10.5	nt
